Over roughly 1,400 sequences, “thermal melting temperature (Tm) of peptide-HLA complex” has its median near 60; the lowest 2% begin near 45. This is one part of a sample in which the lowest values are shown more often than they occur.
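Note: lysates heated 10 min at 37–73 °C, complexes pulled down with pan-HLA I antibody, peptide signal by DIA-MS relative to 37 °C, Tm where half the complex is unfolded.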

The experiment deals with HLA-B*07:02. The experiment can be described thus: thermal melting temperature (Tm) of peptide-HLA complex; higher = more thermostable pHLA complex. The settings on record: C1R-B*07:02.
APFEPLASGIL displayed a thermal melting temperature of 60.7 °C.

In turn, QPRLFTMDL had a thermal melting temperature of 60.2 °C.

As to MPYSNGRPAL, the thermal melting temperature was determined as 58.2 °C.

For SPDLVRVQL, the thermal melting temperature stood at 60.7 °C.

Regarding VPQESRFNL, the thermal melting temperature was 57.1 °C.

As to NPKNPGLWL, the thermal melting temperature was 61 °C.

The sequence KPWLRALQL had a thermal melting temperature of 59.7 °C.

In turn, SPAPPLLHV yielded a thermal melting temperature of 60.8 °C.

Regarding RPTEGVQAL, the thermal melting temperature came to 54.3 °C.

Turning to KPYAHILSV, the thermal melting temperature stood at 55.5 °C.

Consider VIAPVRAVL, for which the thermal melting temperature stood at 59.2 °C.

Take SPTLPAARSSL: the thermal melting temperature amounted to 56.9 °C.

Sequence FDPALLEF came in with a thermal melting temperature of 42.6 °C.

HPRSPNVLSV gave a thermal melting temperature of 57.6 °C.

Regarding GPHVPFTVF, the thermal melting temperature amounted to 62.3 °C.

For the sequence TPNDRFILL, the thermal melting temperature was determined as 60.4 °C.

For the sequence KPYPIAEVEQL, the thermal melting temperature amounted to 42.7 °C.

In turn, MPFPNIRSAEL came in with a thermal melting temperature of 58.2 °C.

As for YPARYRPTAL, the thermal melting temperature worked out at 58.2 °C.

SPSFPRPSL came in with a thermal melting temperature of 61.4 °C.

With RPASGSPFQL, the thermal melting temperature was determined as 52.6 °C.

GPDEAKIKALL: the thermal melting temperature was 60 °C.

Take TPRVPDNSL: the thermal melting temperature was determined as 60.7 °C.

For the sequence RPAAGFVAGL, the thermal melting temperature was 57 °C.

On to VPNQKRLTLL, for which the thermal melting temperature is 62.4 °C.

For GPRSAQVAQSL, the thermal melting temperature came to 40.4 °C.

Take AVDPNRAVPL: the thermal melting temperature was found to be 60.5 °C.

LPRSINTDTL showed a thermal melting temperature of 58.5 °C.

Regarding QPRNLLLAL, the thermal melting temperature came to 61.2 °C.

SPYPGLRLISL: the thermal melting temperature turned out to be 62.1 °C.

As for LPWASTHSL, the thermal melting temperature came to 58.1 °C.

In turn, SPAPRTAL had a thermal melting temperature of 57.4 °C.

With LPSWGRAEL, the thermal melting temperature came out at 62.8 °C.

IPDVKGAVL returned a thermal melting temperature of 58.7 °C.

As for KPKFILSVL, the thermal melting temperature was 62.7 °C.

YPPNPWREI displayed a thermal melting temperature of 59.3 °C.

In turn, SPRALTQPLGL gave a thermal melting temperature of 61.2 °C.

In turn, AALPFVRQAGL came in with a thermal melting temperature of 42.3 °C.

For LPELKSTL, the thermal melting temperature stood at 60.8 °C.

Take FPKNIFAEL: the thermal melting temperature was 62.8 °C.

SPRPALPALLV: the thermal melting temperature is 59.4 °C.

In turn, VPNWHRDLV had a thermal melting temperature of 58.3 °C.

As to KPMPSLPQL, the thermal melting temperature worked out at 44.9 °C.

VPRAILVDL displayed a thermal melting temperature of 62.4 °C.

As to NPRQPLPASGL, the thermal melting temperature worked out at 58.3 °C.

The sequence SPRPPAEGF returned a thermal melting temperature of 55.8 °C.

RPNGTKVAVL: the thermal melting temperature turned out to be 60.1 °C.

For the sequence RPKTPPVVI, the thermal melting temperature stood at 59.6 °C.

On to FPIPAAEVDRL, for which the thermal melting temperature came to 62.2 °C.

In turn, RPAANPIQFTL returned a thermal melting temperature of 59.8 °C.

With IPRSITVLV, the thermal melting temperature amounted to 62.4 °C.

Regarding MPHVPITTL, the thermal melting temperature is 61.3 °C.

LPQYRLISI gave a thermal melting temperature of 61.3 °C.

As to SPKSPTAAL, the thermal melting temperature is 60.1 °C.

Take RPSLLPLH: the thermal melting temperature came out at 61.5 °C.

YPRPLLIAF: the thermal melting temperature worked out at 62 °C.

For the origin of these results see the supplement of paper PMC7726561.
